Results: PubChem BioAssay AID743143 (Broad Institute, 2013)
Potency and affinity values are given separately. Active and inactive are the calls of the source.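 How the source made its calls: active means falling signal curve whose fitted half-maximal dose lies at or below the top valid tested dose; inconclusive means flat fit showing 30 to 70% loss, or poor fit; inactive means rising signal, flat within 30%, or half-maximal dose above top.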

Assay: HepG2 cell cytotoxicity, dose response, cytotoxicity control, ATP luminescence, dry powder, Set4 (AID 743143)

SMILES | outcome
CC(C)(C)OC(=O)NCCC(=O)N[C@H]1CCCc2ccccc21 | inactive
O=C(CCCNC(=O)c1ccc(Cl)cc1)N[C@@H]1CCCc2ccccc21 | inactive
O=C(CNC(=O)c1ccc(C(F)(F)F)cc1)N[C@@H]1CCCc2ccccc21 | inactive
Cc1cccc(C(=O)NCCC(=O)NC2CCCc3ccccc32)c1 (stereo not given) | inactive
O=C(CNC(=O)c1ccc(Cl)cc1)N[C@@H]1CCCc2ccccc21 | inactive
O=C(NC1CCOc2ccccc21)C1CCCN(C(=O)c2ccc(Cl)cc2)C1 (stereo not given) | inactive
C[C@@H](NC(=O)CCNC(=O)c1ccc(Cl)cc1)c1ccccc1 | inactive
O=C(CCNC(=O)c1ccc(Cl)cc1)NC1CCCc2ccccc21 (stereo not given) | inactive
CN(C(=O)CCNC(=O)c1ccc(F)cc1F)C1CCCc2ccccc21 (stereo not given) | inactive
O=C(CCNC(=O)c1ccccc1)N[C@@H]1CCCc2ccccc21 | inactive
O=C(NC1CCc2ccccc21)C1CCCN(C(=O)c2ccc(Cl)cc2)C1 (stereo not given) | inactive
COc1ccc(C(=O)NCCC(=O)N[C@@H]2CCCc3ccccc32)cc1 | inactive
CC(c1ccccc1)N(C)C(=O)CCNC(=O)c1ccc(Cl)cc1 (stereo not given) | inactive
O=C(CCNC(=O)c1ccc(Cl)cc1)N[C@@H]1CCCc2ccccc21 | inactive
COc1ccccc1C(=O)NCCC(=O)NC1CCCc2ccccc21 (stereo not given) | inactive
O=C(CCNC(=O)c1ccc(Cl)cc1)NC1CCCCC1 | inactive
CC(NC(=O)CCNC(=O)c1ccc(Cl)cc1)c1ccc2c(c1)OCO2 (stereo not given) | inactive
NCCC(=O)N[C@@H]1CCCc2ccccc21 | inactive
N#Cc1ccc(C(=O)NCCC(=O)N[C@@H]2CCCc3ccccc32)cc1 | inactive
O=C(CNC(=O)c1ccc(OC(F)(F)F)cc1)N[C@@H]1CCCc2ccccc21 | inactive

SMILES | outcome
CC(=O)NCCC(=O)N[C@@H]1CCCc2ccccc21 | inactive
O=C(CCNC(=O)c1ccc2c(c1)OC(F)(F)O2)N[C@@H]1CCCc2ccccc21 | inactive
O=C(CCNC(=O)c1ccc(F)cc1)N[C@@H]1CCCc2ccccc21 | inactive
O=C(CCNC(=O)c1ccc(Cl)cc1)N[C@H]1CCCc2ccccc21 | inactive
Cc1ccc(C(=O)NCCC(=O)N[C@@H]2CCCc3ccccc32)cc1 | inactive
O=C(CCNC(=O)c1ccc(Cl)c(Cl)c1)N[C@@H]1CCCc2ccccc21 | inactive
O=C(CCNC(=O)c1ccc(Cl)cc1)N[C@@H]1CCc2ccccc21 | inactive
CC(NC(=O)C1CCCN(C(=O)c2ccc(Cl)cc2)C1)c1ccccc1 (stereo not given) | inactive
CC(NC(=O)CCNC(=O)c1ccc(Cl)cc1)c1ccc(F)cc1 (stereo not given) | inactive
CC(C)(C)OC(=O)NCCC(=O)N[C@@H]1CCCc2ccccc21 | inactive
O=C(CCNC(=O)c1cccc(Cl)c1)N[C@@H]1CCCc2ccccc21 | inactive
CC(CC(=O)N(C)C1CCCc2ccccc21)NC(=O)c1ccccc1 (stereo not given) | inactive
CC(CC(=O)NC1CCCc2ccccc21)NC(=O)c1ccccc1 (stereo not given) | inactive
O=C(CCNC(=O)c1ccc(OC(F)(F)F)cc1)N[C@@H]1CCCc2ccccc21 | inactive
O=C(CCNC(=O)c1ccccc1Cl)NC1CCCc2ccccc21 (stereo not given) | inactive
COc1ccccc1C(C)NC(=O)CCNC(=O)c1ccc(Cl)cc1 (stereo not given) | inactive
O=C(Cc1ccc(Cl)cc1)NCCC(=O)N[C@@H]1CCCc2ccccc21 | inactive
O=C(CCCNC(=O)c1ccc(C(F)(F)F)cc1)N[C@@H]1CCCc2ccccc21 | inactive
O=C(CCCNC(=O)c1ccc(OC(F)(F)F)cc1)N[C@@H]1CCCc2ccccc21 | inactive
O=C(CCNC(=O)c1ccc(C(F)(F)F)cc1)N[C@@H]1CCCc2ccccc21 | inactive
